The values that follow come from article PMC7819943, “Rice protein-binding microarrays: a tool to detect cis-acting elements near promoter regions in rice”.

In all, about 68,000 sequences were measured (“fluorescence intensity (a.u.)”: median about 9,100, highest 2% from about 16,000 on). Shown is part of a subset that was picked to be rich in the highest values.

Sequence of OsWRKY34 (Q0JBA9 entry or part of it): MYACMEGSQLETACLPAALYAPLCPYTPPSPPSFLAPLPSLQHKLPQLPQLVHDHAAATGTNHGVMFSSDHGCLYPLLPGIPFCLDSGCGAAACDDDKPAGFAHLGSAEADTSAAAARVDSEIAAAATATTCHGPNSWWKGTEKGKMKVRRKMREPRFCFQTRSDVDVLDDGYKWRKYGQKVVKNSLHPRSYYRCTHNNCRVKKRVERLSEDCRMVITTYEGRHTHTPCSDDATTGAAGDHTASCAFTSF

The test addresses OsWRKY34 (Oryza sativa, UniProt Q0JBA9 1-250). Description: protein-binding microarray (RPBM); PBS, 2% BSA, 51.3 ng/ul salmon testes DNA, 50 uM zinc acetate, 200 nM TF, 25 C, 1 h; high values mean tight binding. As to conditions: protein: recombinant; tags: N-terminal polyhistidine and DsRed monomer fusion (pET32a); label: CyDye5-dUTP incorporated in the synthesized complementary strand; 3' TTTTT single-stranded linker to array surface; dsDNA, one strand shown. In a few lines:
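Binding signal is defined as the fluorescence intensity of each feature in arbitrary units, read on an Axon 4000B scanner. Transcription factors with N-terminal polyhistidine and DsRed fusions came from E. coli BL21-CodonPlus and were purified on Ni–NTA. They were incubated at 200 nM for 1 h at 25 °C on a custom Agilent array that had been made double-stranded with Cy5-dUTP, with 50 µM zinc acetate present, and the array was washed.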
Regarding “GTGGCGGCGGGTGGGGCCCATCTCATGGCTGCTGCCTCTGCGGAGTCACCTAGTGCAG”, the binding signal is 10800 fluorescence intensity (a.u.). As for “GGGGCGGCAGTGGATGGCGGTTGGGCGGCGGTGCGGGGAGCGGAGTCACCTAGTGCAG”, the figure is 12200 fluorescence intensity (a.u.). Turning to “GAACACGATGACATCGGATCGGGTCGGTTTCTCTCTTGCTCGGAGTCACCTAGTGCAG”, the binding signal was 9010 fluorescence intensity (a.u.).

With “GTTGCTGTTTTTGATGGTCGTTGAGACAGATAGTTTGGTACGGAGTCACCTAGTGCAG”, the binding signal is 8360 fluorescence intensity (a.u.).

Regarding “TGATAGTGGTGGGGTGGTATTGGTCCTAGCTTTGTACTCCCGGAGTCACCTAGTGCAG”, the binding signal is 18700 fluorescence intensity (a.u.). Regarding “CTTCGGTGTACTTTTTTCTTTTCTAGTTCCTGGTTCTAATCGGAGTCACCTAGTGCAG”, the binding signal was 18000 fluorescence intensity (a.u.). “ATTATTAATAAAACTCATTCTATAACTCTGGACTAATTCGCGGAGTCACCTAGTGCAG”: the binding signal is 8200 fluorescence intensity (a.u.). As for “GTGTGTGGGTGGTGGTATATTTTTTTTCTTTCTCTTGGTTCGGAGTCACCTAGTGCAG”, the figure is 12800 fluorescence intensity (a.u.); as for “GGCTGCCTGTGCATGGGAGGCGATGTGAGGGTGGGCAGGGCGGAGTCACCTAGTGCAG”, 9440 fluorescence intensity (a.u.); as for “TATTCTTTCTCACGTAACGATTTTTTTTCATCATTAAGTTCGGAGTCACCTAGTGCAG”, 8230 fluorescence intensity (a.u.).

On to “CATCTATGACCCATTTTTTTTTATTTGACTGATACCCATCCGGAGTCACCTAGTGCAG”, for which the binding signal is 9760 fluorescence intensity (a.u.). As for “TTAAGGGCATGTTTAGTTCTCAAACAAAATTTTCTAGCTGCGGAGTCACCTAGTGCAG”, the figure is 8270 fluorescence intensity (a.u.); as for “TTTTGAGTGCTTTTATTTCTTTATTTCTTTATTTCTTTATCGGAGTCACCTAGTGCAG”, 9320 fluorescence intensity (a.u.).

“GTAGTCATTCACGTGTTCCTCTTCTCCAGTACTAGTAGCTCGGAGTCACCTAGTGCAG”: the binding signal is 9710 fluorescence intensity (a.u.). With “TGTTCTTTTTTTTTACACGCGTTTTTTTTACATTGTCGTTCGGAGTCACCTAGTGCAG” the figure was 18400 fluorescence intensity (a.u.); with “CGGCGGCGGAGGAGGAGGAGGAGGAGGGCGCGGGGCGGCGCGGAGTCACCTAGTGCAG”, 21700 fluorescence intensity (a.u.); with “AGTCCGACTTTTCCTTTTTTTTTTCCGTGTTTTCCGTTTCCGGAGTCACCTAGTGCAG”, 14800 fluorescence intensity (a.u.). Consider “TTCCACACAATGTGCTAAAAGTTTGACTTTTACACGTCCACGGAGTCACCTAGTGCAG”, for which the binding signal was 14500 fluorescence intensity (a.u.).

With “TCAGTAGCATTTCCGGGTCCCATCTATATGGACTAATTTTCGGAGTCACCTAGTGCAG”, the binding signal was 9100 fluorescence intensity (a.u.). Take “AATATTTCATCAGTTTCTAAATTTTTGACGCCGTTGACTTCGGAGTCACCTAGTGCAG”: the binding signal is 10200 fluorescence intensity (a.u.). As for “CATGGTGACATGTTGTGGGGCTGTGTCTTGTGGGTACAGTCGGAGTCACCTAGTGCAG”, the figure is 8650 fluorescence intensity (a.u.). As for “GCATGAGTAGGGGATGGCATTAAAACAGGTTGGTCAGGTGCGGAGTCACCTAGTGCAG”, the figure is 8920 fluorescence intensity (a.u.); as for “TCGAAATATTTGACACCGTTGACTTTTTAGCACATGTTTGCGGAGTCACCTAGTGCAG”, 35300 fluorescence intensity (a.u.).

In the case of “GATGTACTGAACTGTTTTTTTTTTCGTTTTTAATTTCTAGCGGAGTCACCTAGTGCAG”, the binding signal was 8550 fluorescence intensity (a.u.). With “AACCTCCACACACCCGCTCATACTACAAGCTAGGTAATCACGGAGTCACCTAGTGCAG” the figure was 8040 fluorescence intensity (a.u.). As for “CCGGGTGGAGGGCGGGGAAGCGGCGGCGGAACTCCGGGCTCGGAGTCACCTAGTGCAG”, the figure is 8490 fluorescence intensity (a.u.); as for “TTCCTTTTTTCCCGCCCGTTCCTTTTTTGTTTGTTATGTTCGGAGTCACCTAGTGCAG”, 15700 fluorescence intensity (a.u.); as for “GACGCCGTTGACTTTTTGACCAACGTTTGACCTTTCGTCTCGGAGTCACCTAGTGCAG”, 31400 fluorescence intensity (a.u.). As for “CATTCCTATCAAAATCCTACGTTTTTCCTATTCCTACGTTCGGAGTCACCTAGTGCAG”, the figure is 9840 fluorescence intensity (a.u.). For “GCTCTCTCTCTCTCTCTCTCTCGCTGTCTCTCTCCCTCCCCGGAGTCACCTAGTGCAG”, the binding signal was 9110 fluorescence intensity (a.u.).

Turning to “GCATATGGGGATTCTGGGATTTTGGTTTACAGTCTACATTCGGAGTCACCTAGTGCAG”, the binding signal was 8100 fluorescence intensity (a.u.).

For “TCCGTTTCGGAATGTTTGACGCCGTTGACTTTTTATTACACGGAGTCACCTAGTGCAG”, the binding signal is 25400 fluorescence intensity (a.u.). As for “GGTGTCTTGATTGATATGATTTAAATTATTCTTGGTCTTGCGGAGTCACCTAGTGCAG”, the figure is 9570 fluorescence intensity (a.u.); as for “CTCAACTCGGGATGACATTTGGGGTGTTTTTTTTTTGCAACGGAGTCACCTAGTGCAG”, 9820 fluorescence intensity (a.u.).

As for “CGTGTCGGTGTCTCATCTCTCTCTCTCTTCCCATCCGCCGCGGAGTCACCTAGTGCAG”, the binding signal was 8790 fluorescence intensity (a.u.).

For “TATATATATTTATCACCGGTTTATTTTGGTCTGGTCTTTTCGGAGTCACCTAGTGCAG”, the binding signal is 13000 fluorescence intensity (a.u.). Consider “TCACTCATGCAGAGTCACAGCTTGTATAGTTGTAATGCATCGGAGTCACCTAGTGCAG”, for which the binding signal was 9000 fluorescence intensity (a.u.). “GTTGGTTGGCTGTTCCTTGCTTTCATCCAGCTAGCTACTGCGGAGTCACCTAGTGCAG”: the binding signal was 10500 fluorescence intensity (a.u.).

Regarding “ATGACTTTAATATGTTAGCTTTTCATGCATGTGTCAATTTCGGAGTCACCTAGTGCAG”, the binding signal is 8700 fluorescence intensity (a.u.).

“TTAAAACTGAAATTATCGTATGTGCCTTGTCGCCGTGATTCGGAGTCACCTAGTGCAG”: the binding signal was 8090 fluorescence intensity (a.u.). With “CCAGTCAATTTCCCCACGTGCCATCTCGCTGCATCCGCCGCGGAGTCACCTAGTGCAG” the figure was 10500 fluorescence intensity (a.u.). As for “GCTACTACTGCTGCTGCTGCTACTTATCCACCGCTTTTTTCGGAGTCACCTAGTGCAG”, the figure is 13600 fluorescence intensity (a.u.).
